# Assays:
# Test in all cases: universal protein binding microarray (PBM); transcription factors of Arabidopsis thaliana; high values mean tight binding
# [1] = target: T1, GST-ANAC092(1-176) (Arabidopsis thaliana, UniProt Q9FKA0 1-176); conditions: protein: recombinant; tags: GST; chain copies: 2; dsDNA, one strand shown
# T1 sequence: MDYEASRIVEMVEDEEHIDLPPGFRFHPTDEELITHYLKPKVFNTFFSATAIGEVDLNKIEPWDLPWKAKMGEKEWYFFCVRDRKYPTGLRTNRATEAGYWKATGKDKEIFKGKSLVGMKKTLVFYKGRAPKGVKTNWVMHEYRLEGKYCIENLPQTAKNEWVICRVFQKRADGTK
# Procedure, shortened: (§1)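 Each value is a normalised enrichment score (E-score) describing binding. The GST-tagged proteins, NAC-domain, full-length or DNA-binding-domain, were induced in cells (zinc-finger proteins with zinc acetate added) and purified on glutathione–Sepharose 4B. They were applied at 200 to 500 nM final, in duplicate, to double-stranded custom all-10-mer Agilent 4 × 180K arrays, and gapped and ungapped 8-mers were scored.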
# [2] = target: GST-NTL6(1-168) (Arabidopsis thaliana, UniProt Q9SCK6 1-168); conditions: protein: recombinant; tags: GST; chain copies: 2; dsDNA, one strand shown
# Procedure, shortened: as §1
# [3] = target: T2, GST-ANAC055(1-171) (Arabidopsis thaliana, UniProt Q9LDY8 1-171); conditions: protein: recombinant; tags: GST; chain copies: 2; dsDNA, one strand shown
# T2 sequence: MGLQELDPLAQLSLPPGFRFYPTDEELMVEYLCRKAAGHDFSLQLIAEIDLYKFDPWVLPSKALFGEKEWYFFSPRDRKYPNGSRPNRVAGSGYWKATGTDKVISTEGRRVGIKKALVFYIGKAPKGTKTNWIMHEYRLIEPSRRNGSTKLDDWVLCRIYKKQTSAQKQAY
# Procedure, shortened: as §1
# [4] = target: T3, GST-ANAC092(1-285) full length (Arabidopsis thaliana, UniProt Q9FKA0 1-285); conditions: protein: recombinant; tags: GST; chain copies: 2; dsDNA, one strand shown
# T3 sequence: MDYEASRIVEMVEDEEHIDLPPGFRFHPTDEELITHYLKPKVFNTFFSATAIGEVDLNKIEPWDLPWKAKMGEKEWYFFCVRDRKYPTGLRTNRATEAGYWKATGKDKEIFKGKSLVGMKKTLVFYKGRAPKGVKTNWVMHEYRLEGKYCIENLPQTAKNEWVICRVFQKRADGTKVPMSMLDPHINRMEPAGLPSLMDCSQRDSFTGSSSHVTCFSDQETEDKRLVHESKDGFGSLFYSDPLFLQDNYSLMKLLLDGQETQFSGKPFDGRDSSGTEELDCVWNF
# Procedure, shortened: as §1
# [5] = target: T4, GST-NST2(1-184) (Arabidopsis thaliana, UniProt Q9M274 1-184); conditions: protein: recombinant; tags: GST; chain copies: 2; dsDNA, one strand shown
# T4 sequence: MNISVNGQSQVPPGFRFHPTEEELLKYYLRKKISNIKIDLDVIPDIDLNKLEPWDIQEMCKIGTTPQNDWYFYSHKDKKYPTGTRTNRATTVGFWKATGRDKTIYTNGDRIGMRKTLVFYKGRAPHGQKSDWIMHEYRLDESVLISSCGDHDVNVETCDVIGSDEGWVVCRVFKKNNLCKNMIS
# Procedure, shortened: as §1
# [6] = target: T5, GST-NTL8 NAC domain (Arabidopsis thaliana, UniProt Q9XIN7 14-156); conditions: protein: recombinant; tags: GST; chain copies: 2; dsDNA, one strand shown
# T5 sequence: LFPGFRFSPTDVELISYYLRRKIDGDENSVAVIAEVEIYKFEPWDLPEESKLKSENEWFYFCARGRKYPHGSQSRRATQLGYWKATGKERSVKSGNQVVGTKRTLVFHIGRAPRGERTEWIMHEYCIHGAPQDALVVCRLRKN
# Procedure, shortened: as §1
# [7] = target: T6, GST-SND1(1-203) (Arabidopsis thaliana, UniProt Q9LPI7 1-203); conditions: protein: recombinant; tags: GST; chain copies: 2; dsDNA, one strand shown
# T6 sequence: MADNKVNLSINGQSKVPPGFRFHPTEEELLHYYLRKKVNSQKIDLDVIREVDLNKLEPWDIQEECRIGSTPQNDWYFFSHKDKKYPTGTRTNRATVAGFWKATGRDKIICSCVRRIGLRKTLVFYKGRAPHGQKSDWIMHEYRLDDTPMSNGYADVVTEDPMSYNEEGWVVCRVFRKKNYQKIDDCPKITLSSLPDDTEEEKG
# Procedure, shortened: as §1
# [8] = target: T7, GST-VND7 NAC domain (Arabidopsis thaliana, UniProt Q9C8W9 9-158); conditions: protein: recombinant; tags: GST; chain copies: 2; dsDNA, one strand shown
# T7 sequence: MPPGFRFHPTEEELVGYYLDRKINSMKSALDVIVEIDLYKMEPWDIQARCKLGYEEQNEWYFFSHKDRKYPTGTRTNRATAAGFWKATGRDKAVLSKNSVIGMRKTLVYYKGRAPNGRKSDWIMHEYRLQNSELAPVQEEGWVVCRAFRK
# Procedure, shortened: as §1
# [9] = target: GST-WRKY1(266-371) (Arabidopsis thaliana, UniProt Q9SI37 266-371); conditions: protein: recombinant; tags: GST; dsDNA, one strand shown
# Procedure, shortened: as §1
# [10] = target: T8, GST-ANAC019 NAC domain (Arabidopsis thaliana, UniProt Q9C932 14-162); conditions: protein: recombinant; tags: GST; chain copies: 2; dsDNA, one strand shown
# T8 sequence: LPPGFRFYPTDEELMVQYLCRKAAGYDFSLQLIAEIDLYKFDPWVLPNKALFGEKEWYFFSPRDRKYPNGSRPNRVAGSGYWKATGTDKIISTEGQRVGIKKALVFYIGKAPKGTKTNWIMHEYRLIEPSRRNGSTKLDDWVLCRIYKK
# Procedure, shortened: as §1
# [11] = target: T9, GST-ATAF1 NAC domain (Arabidopsis thaliana, UniProt Q39013 7-158); conditions: protein: recombinant; tags: GST; chain copies: 2; dsDNA, one strand shown
# T9 sequence: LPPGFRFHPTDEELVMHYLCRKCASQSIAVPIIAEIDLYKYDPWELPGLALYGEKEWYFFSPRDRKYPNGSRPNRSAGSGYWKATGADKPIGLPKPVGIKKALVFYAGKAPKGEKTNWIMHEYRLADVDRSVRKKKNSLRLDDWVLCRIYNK
# Procedure, shortened: as §1
# [12] = target: T10, GST-NAP(1-166) (Arabidopsis thaliana, UniProt O49255 1-166); conditions: protein: recombinant; tags: GST; chain copies: 2; dsDNA, one strand shown
# T10 sequence: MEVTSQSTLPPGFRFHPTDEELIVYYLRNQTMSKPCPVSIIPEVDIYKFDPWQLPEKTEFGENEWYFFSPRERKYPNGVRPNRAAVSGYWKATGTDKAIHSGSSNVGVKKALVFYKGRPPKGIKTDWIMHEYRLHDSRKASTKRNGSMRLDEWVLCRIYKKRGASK
# Procedure, shortened: as §1
# Chain of GST-WRKY1(266-371) (Q9SI37 266-371): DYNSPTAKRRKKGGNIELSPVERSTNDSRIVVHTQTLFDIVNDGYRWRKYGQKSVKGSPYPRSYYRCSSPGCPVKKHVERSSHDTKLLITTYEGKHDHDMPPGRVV
# Chain of GST-NTL6(1-168) (Q9SCK6 1-168): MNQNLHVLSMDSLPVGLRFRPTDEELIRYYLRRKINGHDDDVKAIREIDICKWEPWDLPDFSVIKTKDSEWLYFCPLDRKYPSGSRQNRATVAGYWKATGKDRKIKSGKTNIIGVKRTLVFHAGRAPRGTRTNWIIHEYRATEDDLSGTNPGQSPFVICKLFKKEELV
sequence,measurement,setting,value
ACCTTTCC,binding signal,[1],0.188 E-score
same,binding signal,[2],0.196 E-score
same,binding signal,[3],0.0893 E-score
same,binding signal,[4],0.0538 E-score
same,binding signal,[5],0.0986 E-score
same,binding signal,[6],0.431 E-score
same,binding signal,[7],0.143 E-score
same,binding signal,[8],0.0596 E-score
TGACCGAA,binding signal,[7],0.0502 E-score
same,binding signal,[9],0.459 E-score
AAGAAACC,binding signal,[1],0.246 E-score
same,binding signal,[2],0.261 E-score
same,binding signal,[10],0.0937 E-score
same,binding signal,[3],0.135 E-score
same,binding signal,[11],0.177 E-score
same,binding signal,[4],0.311 E-score
same,binding signal,[5],0.265 E-score
same,binding signal,[6],0.435 E-score
same,binding signal,[7],0.216 E-score
same,binding signal,[8],0.139 E-score
AGGGTAAA,binding signal,[1],0.1 E-score
same,binding signal,[2],0.0852 E-score
same,binding signal,[3],0.0614 E-score
same,binding signal,[4],0.0699 E-score
same,binding signal,[12],0.0883 E-score
same,binding signal,[5],0.14 E-score
same,binding signal,[6],0.429 E-score
same,binding signal,[7],0.153 E-score
same,binding signal,[8],0.108 E-score
ACGCTTCC,binding signal,[1],0.334 E-score
same,binding signal,[2],0.0789 E-score
same,binding signal,[10],0.171 E-score
same,binding signal,[3],0.106 E-score
same,binding signal,[11],0.139 E-score
same,binding signal,[4],0.402 E-score
same,binding signal,[12],0.0721 E-score
same,binding signal,[5],0.206 E-score
same,binding signal,[7],0.296 E-score
same,binding signal,[8],0.151 E-score
CACGCTAA,binding signal,[1],0.453 E-score
same,binding signal,[2],0.0834 E-score
same,binding signal,[10],0.226 E-score
same,binding signal,[4],0.471 E-score
same,binding signal,[5],0.224 E-score
same,binding signal,[7],0.415 E-score
same,binding signal,[8],0.112 E-score
GGGGGAAA,binding signal,[1],0.117 E-score
same,binding signal,[2],0.314 E-score
same,binding signal,[10],0.12 E-score
same,binding signal,[4],0.139 E-score
same,binding signal,[6],0.472 E-score
same,binding signal,[7],0.147 E-score
AAGTCAAT,binding signal,[2],0.118 E-score
same,binding signal,[11],0.126 E-score
same,binding signal,[4],0.119 E-score
same,binding signal,[7],0.0507 E-score
same,binding signal,[9],0.481 E-score
GAGTTGAC,binding signal,[10],0.0811 E-score
same,binding signal,[5],0.102 E-score
same,binding signal,[7],0.0621 E-score
same,binding signal,[9],0.476 E-score
ACTGACCT,binding signal,[6],0.109 E-score
same,binding signal,[7],0.0503 E-score
same,binding signal,[9],0.407 E-score
AGCGTTGA,binding signal,[2],0.0737 E-score
same,binding signal,[4],0.0576 E-score
same,binding signal,[5],0.0637 E-score
same,binding signal,[7],0.0527 E-score
same,binding signal,[9],0.401 E-score
GGGGTCAA,binding signal,[10],0.133 E-score
same,binding signal,[4],0.101 E-score
same,binding signal,[6],0.154 E-score
same,binding signal,[7],0.0652 E-score
same,binding signal,[9],0.481 E-score
TCAAGTCA,binding signal,[3],0.0629 E-score
same,binding signal,[11],0.0801 E-score
same,binding signal,[4],0.196 E-score
same,binding signal,[5],0.057 E-score
same,binding signal,[7],0.171 E-score
same,binding signal,[9],0.453 E-score
CTTTGACC,binding signal,[1],0.051 E-score
same,binding signal,[7],0.0526 E-score
same,binding signal,[9],0.488 E-score

# — publication PMC4081100, “A DNA-binding-site landscape and regulatory network analysis for NAC transcription factors in Arabidopsis thaliana”
